Test results: PubChem BioAssay AID651601 (Sanford-Burnham Center for Chemical Genomics, 2012)
Calls of active or inactive are those of the source.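 How the source made its calls: active means CXCR6 mean IC50 below 15 µM, and neither CCR6 nor CXCR5 mean IC50 under five times that; inactive means the rest.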

biological target: C-X-C chemokine receptor type 5 (Homo sapiens) (UniProt P32302); test: antagonist selectivity across CCR6, CXCR5 and CXCR6 – cell-based, CHO-K1 PathHunter beta-arrestin, luminescence, selectivity assay for CXCR6 antagonist project, profiling panel (AID 651601); conditions: antagonist mode, mean of runs
Sequence (P32302 whole entry, looked up): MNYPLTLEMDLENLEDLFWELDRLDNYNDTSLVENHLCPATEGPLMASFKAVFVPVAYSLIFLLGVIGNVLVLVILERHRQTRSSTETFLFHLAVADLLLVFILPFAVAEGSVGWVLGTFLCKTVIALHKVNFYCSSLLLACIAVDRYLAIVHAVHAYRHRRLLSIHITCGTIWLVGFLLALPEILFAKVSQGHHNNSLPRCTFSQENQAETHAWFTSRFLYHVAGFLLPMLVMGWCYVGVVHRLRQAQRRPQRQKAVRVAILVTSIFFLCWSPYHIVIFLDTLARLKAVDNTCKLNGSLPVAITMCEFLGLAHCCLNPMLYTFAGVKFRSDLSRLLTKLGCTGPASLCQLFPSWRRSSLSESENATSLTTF

outcome, inactive:
COc1cccc(C(=O)NC2CC3CCCC(C2)N3CC(=O)Nc2ccccc2C(F)(F)F)c1 (stereo unspecified), O=C(CN1C2CCCC1CC(NC(=O)c1ccccc1)C2)Nc1ccccc1C(F)(F)F (stereo unspecified), COc1cc(C(=O)NC2CC3CCCC(C2)N3CC(=O)Nc2ccccc2)cc(OC)c1OC (stereo unspecified), CN(C)c1ccc(NC(=O)CN2C3CCCC2CC(NC(=O)c2ccccc2)C3)cc1 (stereo unspecified), O=C(CN1C2CCCC1CC(NC(=O)c1ccccc1)C2)Nc1ccccc1 (stereo unspecified), COc1cccc(C(=O)NC2CC3CCCC(C2)N3CC(=O)Nc2ccc(N(C)C)cc2)c1 (stereo unspecified)
